Experimental data taken from PubChem BioAssay (NCATS).
“And” between values parts separate entries of the source, which are not always exact repeats. Identical values can stand only once. Results filed as inconclusive are left out. The source made the active and inactive calls. Unless noted, the rule behind the calls is not given here.

Assays:
[1] = qHTS profiling of the MIPE4 collection as inhibitors of Plasmodium falciparum (3D7) proliferation (AID 743344);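 note: scaled between DMSO vehicle wells and 0.29 µM artemisinin as full inhibition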; conditions: P. falciparum 3D7 in erythrocytes, SYBR Green DNA fluorescence, 72 h; at 28.5 µM unless noted
Outline: (§1)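 Parasite DNA was quantified by SYBR Green I fluorescence (ex 485, em 535 nm) after overnight lysis in saponin/Triton buffer at room temperature. Cultures at 0.3% parasitemia and 2.5% hematocrit were first exposed to compound for 72 h at 37 C; signals were normalised to artemisinin (0.29 uM) and vehicle wells.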

[2] = qHTS profiling for inhibitors of Plasmodium falciparum (3D7) proliferation (AID 743322);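 note: infected erythrocytes exposed to compound for 72 h before lysis; 100% = DMSO vehicle wells and 0% = 0.29 µM artemisinin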; conditions: P. falciparum 3D7 proliferation; at 28.7 µM (top of the series)
Outline: as §1

[3] = qHTS profiling for inhibitors of Plasmodium falciparum (DD2) proliferation (AID 743323); conditions: lower = more inhibition; at 28.7 µM (top of the series)
Outline: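 SYBR Green fluorescence (ex 485, em 535 nm) of lysed cultures gives parasite DNA content; wells normalized to artemisinin (0.29 uM) and DMSO controls. Infected red cells: 0.3% parasitemia, 2.5% hematocrit, 72 h, 37 C.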

[4] = qHTS profiling for inhibitors of Plasmodium falciparum (HB3) proliferation (AID 743324; active = well fitted curve in the direction sought with a large enough effect; an effect the other way counts as inactive or inconclusive;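 note: 100% = DMSO vehicle wells and 0% = artemisinin-treated control wells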); conditions: Plasmodium falciparum HB3 blood-stage proliferation; at 28.7 µM (top of the series)
Outline: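 SYBR Green fluorescence (485 ex/535 em) of lysed cultures, incubated overnight at room temperature in the dark, quantifies parasite DNA. Infected erythrocytes at 0.3% parasitemia and 2.5% hematocrit were exposed 72 h; values normalized to DMSO and 0.29 uM artemisinin controls.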

[5] = qHTS Assay for Identifying Gametocytocidal Compounds (AID 743244; active = well fitted curve in the direction sought with a large enough effect; an effect the other way counts as inactive or inconclusive;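 note: % is set by controls: 0 for no effect and ±100 for the full control effect; actives lower the fluorescent signal which means gametocytes are killed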); conditions: P. falciparum 3D7 stage III-V gametocytes, alamarBlue, 72 h; max response: stronger effect = lower value
Outline: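 3D7 gametocytes, stages III–V, 20,000/well; cpd 72 h, 37 °C/5% CO2; + alamarBlue 24 h; fluor. Ex 525/Em 598.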

[6] = qHTS profiling of the MIPE4 collection as inhibitors of Plasmodium falciparum (DD2) proliferation (AID 743345); conditions: P. falciparum Dd2 in erythrocytes, SYBR Green DNA, 72 h; at 28.5 µM unless noted
Outline: as §1

[7] = qHTS assay for cell viability of HEK293 cells (AID 743288; active = well fitted curve in the direction sought with a large enough effect; an effect the other way counts as inactive or inconclusive; note: % is set by controls: 0 for no effect and ±100 for the full control effect; nearly all actives have a fitted effect of over 50% in size); conditions: ATP luminescence (CellTiter-Glo), 18 h; max response: stronger effect = lower value
Outline: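 Viable-cell counts were inferred from luciferase-based ATP content in HEK293 cells seeded at 2,000/well, pre-incubated ≥5 h, then dosed with DMSO-solubilised compounds for 18 h at 37 C.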

[8] = qHTS assay for cell viability of the p53RE-bla HCT-116 cell line (AID 743292; active = well fitted curve in the direction sought with a large enough effect; an effect the other way counts as inactive or inconclusive; note: nearly all actives have a fitted effect of over 55% in size; note: potency is the fitted concentration of half-maximal effect)
Outline: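 Luminescent ATP quantitation (CellTiter-Glo) served as the viability read-out; reagent was added after 16 h compound exposure at 37 C and read after 30 min at room temperature. Cells: p53RE-bla HCT-116, 4,000 per well.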

## COc1ccc(-c2coc3cc(O)cc(O)c3c2=O)cc1
[1]
  parasite growth, % of DMSO control: 36.9%

## CCOc1ccc(Nc2nc(-c3c(C)nc4ccccn34)cs2)cc1
[2]
  remaining parasite growth % (stronger effect = lower value): 2.43%
[3]
  activity, percent of control: 5.76%
[4]
  remaining proliferation (% of control), lower = more inhibition: 7.43%
[1]
  parasite growth, % of DMSO control: 11.9%

## COc1ccc(C2Sc3ccccc3N(CCN(C)C)C(=O)C2OC(C)=O)cc1 (configuration not stated)
[1]
  parasite growth, % of DMSO control: 68.8% and 96.6%

## CC(=O)Oc1cc2c(s1)CCN(C(C(=O)C1CC1)c1ccccc1F)C2 (configuration not stated)
[5]
  max response: 3.57% (inactive)
[1]
  parasite growth, % of DMSO control: 56.7%
[6]
  parasite growth remaining, % of DMSO control (lower = more inhibition): 95.5%

## O=c1c(-c2ccc(O)cc2)coc2cc(OC3O[C@H](CO)[C@H](O)[C@H](O)[C@H]3O)cc(O)c12 (some centres not stated)
[1]
  parasite growth, % of DMSO control: 57%

## CC(=O)N(C)C1(c2ccccc2)CCN(CCC[C@]2(c3ccc(Cl)c(Cl)c3)CCCN(C(=O)c3ccccc3)C2)CC1
[2]
  remaining parasite growth % (stronger effect = lower value): -0.589%
[3]
  activity, percent of control: -0.455%
[4]
  remaining proliferation (% of control), lower = more inhibition: -1.35%

## C[C@@H](O)[C@H]1C(=O)N2C(C(=O)O)=C(S[C@@H]3CN[C@H](C(=O)N(C)C)C3)[C@H](C)[C@H]12
[5]
  max response: 2.89% (inactive)
[1]
  parasite growth, % of DMSO control: 109% [at 9.64 µM]
[6]
  parasite growth remaining, % of DMSO control (lower = more inhibition): 102% [at 9.64 µM]

## CC[C@H]1OC(=O)[C@H](C)[C@@H](O[C@H]2C[C@@](C)(OC)[C@@H](O)[C@H](C)O2)[C@H](C)[C@@H](O[C@@H]2O[C@H](C)C[C@H](N(C)C)[C@@H]2O)[C@](C)(O)C[C@@H](C)CN(C)[C@H](C)[C@@H](O)[C@]1(C)O
[2]
  remaining parasite growth % (stronger effect = lower value): 11.3%
[3]
  activity, percent of control: 19.2%
[4]
  remaining proliferation (% of control), lower = more inhibition: 31.5%
[6]
  parasite growth remaining, % of DMSO control (lower = more inhibition): 24.6%

## CO[C@H]1C=CC=C(C)C(=O)NC2=CC(=O)C(NCCN(C)C)=C(C[C@@H](C)C[C@H](OC)[C@@H](O)[C@@H](C)C=C(C)[C@@H]1OC(N)=O)C2=O
[2]
  remaining parasite growth % (stronger effect = lower value): -0.553%
[3]
  activity, percent of control: -0.115%
[4]
  remaining proliferation (% of control), lower = more inhibition: -2.33%

## O=C(O)c1cc(O)c2c(c1)C(=O)c1cccc(O)c1C2=O
[7]
  max response: -22.9% (inactive)
[8]
  Potency: 35.5 µM (active)
[1]
  parasite growth, % of DMSO control: 62.1% [at 57.5 µM]

## N#CC(=C(N)Sc1ccccc1N)C(C#N)=C(N)Sc1ccccc1N
[1]
  parasite growth, % of DMSO control: 4.41%

## C[C@@H]1CCN(C(=O)CC#N)C[C@H]1N(C)c1ncnc2[nH]ccc12
[2]
  remaining parasite growth % (stronger effect = lower value): 89.8%
[3]
  activity, percent of control: 90.1%
[4]
  remaining proliferation (% of control), lower = more inhibition: 56.2%
[1]
  parasite growth, % of DMSO control: 72.5%
[6]
  parasite growth remaining, % of DMSO control (lower = more inhibition): 96.3%

## O=C(O)c1c(Cl)c(Cl)c(Cl)c(Cl)c1-c1c2cc(I)c(=O)c(I)c-2oc2c(I)c(O)c(I)cc12
[5]
  max response: -8.78% (inactive)
[1]
  parasite growth, % of DMSO control: 83.8%
[6]
  parasite growth remaining, % of DMSO control (lower = more inhibition): 97.1%

## Cc1ccc(/C=N/NC(=O)c2ccccc2Oc2ccccc2)o1
[1]
  parasite growth, % of DMSO control: 82.9%

## CO[C@@H](C(=O)N1Cc2[nH]nc(NC(=O)c3ccc(N4CCN(C)CC4)cc3)c2C1)c1ccccc1
[2]
  remaining parasite growth % (stronger effect = lower value): 5.46%
[3]
  activity, percent of control: 24.6%
[4]
  remaining proliferation (% of control), lower = more inhibition: 7.25%
[1]
  parasite growth, % of DMSO control: 6.06%
[6]
  parasite growth remaining, % of DMSO control (lower = more inhibition): 12.3%

## Cn1c(N2CCCCS2(=O)=O)nc(C(=O)NCc2ccc(F)cc2)c(O)c1=O
[1]
  parasite growth, % of DMSO control: 101%

## O=C(CCc1ccc(O)cc1)c1c(O)cc(O)cc1O[C@@H]1O[C@H](CO)[C@H](O)[C@H](O)[C@H]1O
[1]
  parasite growth, % of DMSO control: 272%

## COc1ccc2cc(-c3nc(-c4ccc(S(C)=O)cc4)[nH]c3-c3ccncc3)ccc2c1 (configuration not stated)
[1]
  parasite growth, % of DMSO control: 6.21%

## CCOC(CN1C(=O)[C@](CC(=O)Nc2ccc(C)cc2)(NC(=O)Nc2ccc(C)cc2)c2ccccc21)OCC
[2]
  remaining parasite growth % (stronger effect = lower value): 4.05%
[3]
  activity, percent of control: 23.7%
[4]
  remaining proliferation (% of control), lower = more inhibition: 10.1%
[1]
  parasite growth, % of DMSO control: 14%
[6]
  parasite growth remaining, % of DMSO control (lower = more inhibition): 38.2%

## CS(=O)c1ccc(-c2nc(-c3ccc(F)cc3)c(-c3ccncc3)[nH]2)cc1 (configuration not stated)
[5]
  max response: 1.2% (inactive)
[4]
  remaining proliferation (% of control), lower = more inhibition: 20.3%
[1]
  parasite growth, % of DMSO control: 19.5% [at 57.5 µM]
[6]
  parasite growth remaining, % of DMSO control (lower = more inhibition): 26.4% [at 57.5 µM]

## CC=CC(=O)N(CC)c1ccccc1C
[1]
  parasite growth, % of DMSO control: 92.3%

## O=c1c(O)c(-c2ccc(O)cc2)oc2cc(O)cc(O)c12
[7]
  max response: 3.99% (inactive) and -0.18% (inactive)
[8]
  Potency: inactive
[1]
  parasite growth, % of DMSO control: 24.5%
[6]
  parasite growth remaining, % of DMSO control (lower = more inhibition): 97.3%

## Cc1cnc(C(=O)O)c[n+]1[O-]
[5]
  max response: 8.17% (inactive) and 2.06% (inactive) and -4.26% (inactive)
[1]
  parasite growth, % of DMSO control: 97%
[6]
  parasite growth remaining, % of DMSO control (lower = more inhibition): 104%

## NC(CO)(CO)CCc1ccc(Sc2cccc(OCc3ccccc3)c2)cc1Cl
[2]
  remaining parasite growth % (stronger effect = lower value): -0.423%
[3]
  activity, percent of control: 1.55%
[4]
  remaining proliferation (% of control), lower = more inhibition: -1.39%
[1]
  parasite growth, % of DMSO control: 4.87%
[6]
  parasite growth remaining, % of DMSO control (lower = more inhibition): 8.96%

## CC=C(C)C(=O)O[C@H]1C(C)=C[C@]23C(=O)[C@@H](C=C(CO)[C@@H](O)[C@]12O)[C@H]1[C@@H](C[C@H]3C)C1(C)C
[1]
  parasite growth, % of DMSO control: 18.7%

## CO[C@H]1C[C@@H]2CC[C@@H](C)[C@@](O)(O2)C(=O)C(=O)N2CCCC[C@@H]2C(=O)O[C@H]([C@H](C)C[C@@H]2CC[C@H](OCCO)[C@H](OC)C2)CC(=O)[C@H](C)C=C(C)[C@@H](O)[C@@H](OC)C(=O)[C@H](C)C[C@H](C)C=CC=CC=C1C
[2]
  remaining parasite growth % (stronger effect = lower value): -1.41%
[3]
  activity, percent of control: -0.639%
[4]
  remaining proliferation (% of control), lower = more inhibition: -1.24%
[1]
  parasite growth, % of DMSO control: 4.95%
[6]
  parasite growth remaining, % of DMSO control (lower = more inhibition): 7.69%

## O=C1NC(=O)C(=Cc2ccc3nccnc3c2)S1
[1]
  parasite growth, % of DMSO control: 56.7% [at 9.64 µM]

## Cc1cccc(Nc2nc(-c3ccncc3)cs2)c1
[1]
  parasite growth, % of DMSO control: 29.1%

## COc1cc(NC(=O)c2ccc(-c3ccc(Cl)cc3)o2)cc(OC)c1
[1]
  parasite growth, % of DMSO control: 97.8%

## COc1ccc(-c2oc3c(CC=C(C)C)c(OC4O[C@H](CO)[C@@H](O)[C@H](O)[C@@H]4O)cc(O)c3c(=O)c2OC2O[C@@H](C)[C@H](O)[C@@H](O)[C@@H]2O)cc1 (some centres not stated)
[1]
  parasite growth, % of DMSO control: 8.49%
[6]
  parasite growth remaining, % of DMSO control (lower = more inhibition): 5.99%

## COc1ccc(-c2nc(N3CCOCC3)c3sc(CN(C)c4ncc(C(=O)NO)cn4)cc3n2)cn1
[1]
  parasite growth, % of DMSO control: 5.2%
[6]
  parasite growth remaining, % of DMSO control (lower = more inhibition): 6.7%

## Cc1ccccc1C(C(=O)NC1CCCCC1)N(C(=O)Cn1ccnc1C)c1cccc(F)c1 (configuration not stated)
[1]
  parasite growth, % of DMSO control: 103%

## COCCCCC(=NOCCN)c1ccc(C(F)(F)F)cc1
[1]
  parasite growth, % of DMSO control: 47.6%

## Cc1ccc(C(=O)Nc2cccc(C(F)(F)F)c2)cc1Nc1nc(-c2cccnc2)nc2c1cnn2C
[1]
  parasite growth, % of DMSO control: 7.71%

## CCOC(=O)O[C@]1(C(=O)OCCl)CC[C@@H]2[C@H]3CCC4=CC(=O)C=C[C@]4(C)[C@@H]3[C@@H](O)C[C@@]21C
[1]
  parasite growth, % of DMSO control: 48.2%
[6]
  parasite growth remaining, % of DMSO control (lower = more inhibition): 86.4%

## CNC1CCC(N(Cc2cccc(-c3ccncc3)c2)C(=O)c2sc3c(F)ccc(F)c3c2Cl)CC1 (configuration not stated)
[1]
  parasite growth, % of DMSO control: 4.87%
[6]
  parasite growth remaining, % of DMSO control (lower = more inhibition): 7.02%

## COCCOc1nc(-c2ccc(Cl)c(Cl)c2)n(-c2ccc(NC(=O)CCl)cc2)n1
[1]
  parasite growth, % of DMSO control: 20.8%

## O=C1C[C@@H](c2ccc(O)cc2)Oc2cc(O)cc(O)c21
[1]
  parasite growth, % of DMSO control: 20%

## O=C(OCC#CCSc1nnc(-c2cccc3ccccc23)o1)c1cc2ccccc2s1
[1]
  parasite growth, % of DMSO control: 49.1%
[6]
  parasite growth remaining, % of DMSO control (lower = more inhibition): 83%

## Oc1ccc(C2CCN(c3ccnc4ccccc34)CC2)cc1O
[1]
  parasite growth, % of DMSO control: 6.17%
[6]
  parasite growth remaining, % of DMSO control (lower = more inhibition): 13.2%
